Here are results for 9 compounds from PubChem BioAssay (NCI).

Compounds without any hit were thinned out: in the full panel of roughly 83,000, 20% have a hit.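 Step 1: grow cells in 96-well plates. Step 2: add test compound at a single concentration. Step 3: incubate 48 h. Step 4: record percent growth.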 Unmarked numbers belong to inactive results. Active and inactive are the calls of the source. The calls were made as follows: active = growth percent below 10; inactive = the rest.

What all share (test): NCI-60 one-dose screen, 48 h (100 = growth as untreated, 0 = no growth, -100 = all killed)
The test system of one test is HCT-15 colon. The note with it: 10 µM unless noted.
The subject of the next test is SNB-19 CNS. The following applies: 10 µM unless noted.
For another test, the system named is U251 CNS. The following applies: 10 µM unless noted.
The test system of another test is PC-3 prostate. The following applies: 10 µM unless noted.
Another test has as its system SK-MEL-5 melanoma. The note with it: 10 µM unless noted.
Another test deals with UACC-62 melanoma. The following applies: 10 µM unless noted.
The test system of a further test is LOX IMVI melanoma. The following applies: 10 µM unless noted.
A further test deals with SK-MEL-28 melanoma. The note with it: 10 µM unless noted.
A further test relates to EKVX NSCLC. The following applies: 10 µM unless noted.
The test system of a further test is SN12C renal. The note with it: 10 µM unless noted.
The test system of a further test is UO-31 renal. The following applies: 10 µM unless noted.
The test system of another test is TK-10 renal. The note with it: 10 µM unless noted.
The next test has as its system ACHN renal. The note with it: 10 µM unless noted.
Another test concerns CAKI-1 renal. The note with it: 10 µM.
For a further test, the system named is A498 renal. The note with it: 10 µM unless noted.
The next test relates to CCRF-CEM leukemia. The note with it: 10 µM unless noted.
The subject of a further test is MOLT-4 leukemia. The following applies: 10 µM unless noted.
The subject of a further test is SK-MEL-2 melanoma. The following applies: 10 µM unless noted.
Another test has as its system SNB-75 CNS. The note with it: 10 µM unless noted.
A further test has as its system HT29 colon. The following applies: 10 µM unless noted.

Regarding `CCC(CC)n1c(=O)c(SC2=NC3C(NN2)N(CC)C(=O)N3CC)c(C(=O)O)c2ccccc21` (stereo not given), the growth in the test with HCT-15 colon was 14.2%; in the test with SNB-19 CNS it was 35.2%; in the test with U251 CNS, 14.8%; in the test on PC-3 prostate, 23.9%; with SK-MEL-5 melanoma, 6.37% (active); in the test with UACC-62 melanoma it was 22.5%. Moreover, the growth with LOX IMVI melanoma is 23%; with SK-MEL-28 melanoma, 65.4%; with EKVX NSCLC it was 52.8%; with SN12C renal, 20.1%; in the test on UO-31 renal, 39.5%; in the test on TK-10 renal, 68.8%. Further, the growth with ACHN renal is 27.7%; in the test on CAKI-1 renal, 36.6%; in the test on A498 renal, -10.5% (active); in the test on CCRF-CEM leukemia, 16.6%; in the test on MOLT-4 leukemia, 16.2%.

Regarding `O=C(Nc1cccc(Cl)c1)Nc1nc2ccc(-c3cccc4ccccc34)cc2s1`, the growth is 34.1% with HCT-15 colon; 56.4% with SNB-19 CNS; 35.4% in the test with U251 CNS; 24.9% with PC-3 prostate; 54.4% in the test with SK-MEL-5 melanoma; 42.3% in the test with UACC-62 melanoma. Also, the growth was 73.3% in the test on SK-MEL-28 melanoma; 82.6% with SK-MEL-2 melanoma; 56.4% in the test on EKVX NSCLC; 53% in the test with SN12C renal; 47.4% in the test with UO-31 renal; 40.3% with ACHN renal. Also, the growth was 37.9% with CAKI-1 renal, 40.4% in the test with CCRF-CEM leukemia and 41.5% in the test on MOLT-4 leukemia.

Consider `C=C1C(=O)O[C@@H]2C[C@@H](C)/C=C\C(=O)[C@](C)(OC(C)=O)C[C@H](OC(=O)/C(C)=C\C)[C@@H]12`, for which the growth with HCT-15 colon is -26% (active); in the test with SNB-75 CNS, 38.2%; in the test on SNB-19 CNS it was 60.1%; with U251 CNS, 2.55% (active); in the test with PC-3 prostate, 1.27% (active); in the test with LOX IMVI melanoma, -75.1% (active). In addition, the growth with SK-MEL-2 melanoma is -15.9% (active); with EKVX NSCLC, 5.52% (active); in the test with UO-31 renal, -88.6% (active); in the test with TK-10 renal, -61% (active); with ACHN renal it was -75.5% (active); with CAKI-1 renal, -11.1% (active). Further, the growth with A498 renal was 38.8%; with CCRF-CEM leukemia, -17% (active); in the test on MOLT-4 leukemia, 2.13% (active).

For `COc1cc(/C=N/n2cnc3oc(-c4ccccc4)cc3c2=N)cc(CN2CCN(C)CC2)c1O`, the growth with HCT-15 colon is 81.4%; in the test with SNB-19 CNS, 110%; in the test with U251 CNS it was 108%; with PC-3 prostate, 77.7%; in the test on SK-MEL-5 melanoma it was 87.9%; with UACC-62 melanoma it was 102%. The growth with LOX IMVI melanoma is 79%; with SK-MEL-28 melanoma, 94.1%; in the test with SK-MEL-2 melanoma it was 113%; in the test on EKVX NSCLC it was 99.3%; in the test with SN12C renal it was 80.4%; in the test with UO-31 renal, 74%. The growth in the test on TK-10 renal was 113%; in the test on ACHN renal, 83.1%; in the test on CAKI-1 renal, 73.3%; in the test on A498 renal it was 72.2%; with CCRF-CEM leukemia, 66.9%; with MOLT-4 leukemia, 76.4%.

Regarding `O=C(COc1cccc2cccnc12)Nc1ccc(C(=O)/C=C/c2ccc(Cl)cc2)cc1`, the growth in the test on HCT-15 colon is 70%; in the test on SNB-75 CNS, 96%; with SNB-19 CNS, 87.2%; in the test on U251 CNS, 92.2%; in the test on PC-3 prostate it was 89.2%; in the test with SK-MEL-5 melanoma it was 83.7%. Also, the growth in the test on UACC-62 melanoma was 72.6%; with LOX IMVI melanoma, 47.5%; in the test on SK-MEL-28 melanoma it was 101%; with SK-MEL-2 melanoma, 96.2%; in the test with EKVX NSCLC, 80.9%; in the test on SN12C renal it was 86%. Moreover, the growth in the test with UO-31 renal was 67.7%; in the test with TK-10 renal, 104%; in the test with ACHN renal, 94%; with CAKI-1 renal it was 76.2%; in the test with CCRF-CEM leukemia it was 83.3%; with MOLT-4 leukemia it was 67.7%.

For the compound `c1ccc(-c2c(-c3ccccc3)[n+](Cc3ccc4ccccc4c3)c(-c3ccccc3)n2Cc2ccc3ccccc3c2)cc1`, the growth is -81.7% (active) with HCT-15 colon; -70.1% (active) with HT29 colon; -94.9% (active) with SNB-19 CNS; -78.8% (active) in the test on U251 CNS; -99.1% (active) with SK-MEL-5 melanoma; -89.8% (active) with LOX IMVI melanoma. Besides, the growth in the test on SK-MEL-2 melanoma is -67.7% (active); with EKVX NSCLC it was -90.1% (active); with SN12C renal it was -91.7% (active); with UO-31 renal, -95.2% (active); in the test on TK-10 renal, -81.1% (active); in the test with ACHN renal it was -95.5% (active). For the same compound, the growth is -93.4% (active) in the test with CAKI-1 renal, -21.6% (active) in the test on CCRF-CEM leukemia and -54.1% (active) with MOLT-4 leukemia.

In the case of `C=C(C)[C@@H]1CC[C@]2(C)[C@H](CC=C3[C@@H]4CC(C)(C)CC[C@]4(C(=O)NCC#CCN4CCN(C)CC4)CC[C@]32C)[C@@]1(C)CCC#N`, the growth with HT29 colon is 26.8%; in the test with SNB-75 CNS, 67%; in the test on SNB-19 CNS it was 72.5%; with U251 CNS, 53.6%; in the test with PC-3 prostate, 37.3%; in the test with SK-MEL-5 melanoma, 53.4%. The growth in the test with UACC-62 melanoma was 79%; in the test with LOX IMVI melanoma, 12.3%; in the test on SK-MEL-28 melanoma, 96.9%; in the test with SK-MEL-2 melanoma, 94%; in the test with EKVX NSCLC, 81.6%; in the test with SN12C renal, 76%. Also, the growth in the test with UO-31 renal is 60%; in the test on TK-10 renal it was 83.9%; in the test with ACHN renal it was 78.5%; in the test with CAKI-1 renal, 30.7%; with A498 renal it was 84.1%; in the test on CCRF-CEM leukemia it was 48.9%. Besides, in the test with MOLT-4 leukemia, the growth is 19%.

For the compound `Cc1ccc(Nc2ncnc3c2c(C)nn3-c2ccc([N+](=O)[O-])cc2)cc1`, the growth was 82.5% with HCT-15 colon; 88.8% in the test with SNB-19 CNS; 60.1% in the test on U251 CNS; 78.4% in the test on PC-3 prostate; 92.9% in the test with SK-MEL-5 melanoma; 92.2% with UACC-62 melanoma. The growth with SK-MEL-28 melanoma was 97.5%; in the test on SK-MEL-2 melanoma, 107%; in the test on EKVX NSCLC, 67.8%; in the test on SN12C renal it was 90%; in the test on UO-31 renal, 91.3%; with TK-10 renal it was 97.9%. For the same compound, the growth in the test with ACHN renal was 62.8%; with CAKI-1 renal it was 63.6%; in the test on CCRF-CEM leukemia it was 79.8%; in the test with MOLT-4 leukemia it was 87.3%.

With `Cc1nn(-c2ccc(Br)cc2)c2nc(CCl)[nH]c(=O)c12`, the growth with HCT-15 colon was 103%; in the test on SNB-75 CNS, 99.7%; in the test with SNB-19 CNS, 97.1%; in the test with U251 CNS, 98.5%; in the test on PC-3 prostate, 96.4%; in the test on SK-MEL-5 melanoma it was 102%. The growth is 95.1% in the test with UACC-62 melanoma; -9.8% (active) with LOX IMVI melanoma; 103% in the test on SK-MEL-28 melanoma; 99.9% in the test with SK-MEL-2 melanoma; 99.5% in the test with EKVX NSCLC; 100% with SN12C renal. For the same compound, the growth in the test with UO-31 renal was -90.1% (active); in the test on TK-10 renal, 111%; with ACHN renal it was 94.8%; with CAKI-1 renal, 96.3%; in the test with CCRF-CEM leukemia, 83.6%.
